Shown are actives, neighbours in structure and some others; about 4% of the full set was active somewhere.
Mdm2-MdmX inh = inhibitors of human Mdm2/MdmX interaction; O15151+Q00987; SaOS-2 split-luciferase Mdm2/MdmX complementation, luminescence; inhibition, % at 8 µM; 330,000 compounds, 3% hits; AID 485346;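 active = inhibition of at least 50% at 8 µM in the primary screen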
Target sequence (O15151 whole entry, looked up): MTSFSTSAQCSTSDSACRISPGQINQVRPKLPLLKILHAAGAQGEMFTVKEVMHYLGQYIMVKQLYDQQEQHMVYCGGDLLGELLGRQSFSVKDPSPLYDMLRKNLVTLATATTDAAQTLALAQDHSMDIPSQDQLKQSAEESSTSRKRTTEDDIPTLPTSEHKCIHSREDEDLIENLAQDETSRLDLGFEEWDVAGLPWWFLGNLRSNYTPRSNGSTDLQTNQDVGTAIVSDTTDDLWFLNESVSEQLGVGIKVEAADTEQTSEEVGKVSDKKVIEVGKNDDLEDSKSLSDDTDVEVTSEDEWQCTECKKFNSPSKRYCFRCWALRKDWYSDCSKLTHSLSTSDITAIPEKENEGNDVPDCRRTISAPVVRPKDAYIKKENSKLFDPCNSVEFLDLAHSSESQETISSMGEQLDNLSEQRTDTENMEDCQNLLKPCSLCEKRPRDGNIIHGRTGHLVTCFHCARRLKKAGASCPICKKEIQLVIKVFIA
Target sequence (Q00987 whole entry, looked up): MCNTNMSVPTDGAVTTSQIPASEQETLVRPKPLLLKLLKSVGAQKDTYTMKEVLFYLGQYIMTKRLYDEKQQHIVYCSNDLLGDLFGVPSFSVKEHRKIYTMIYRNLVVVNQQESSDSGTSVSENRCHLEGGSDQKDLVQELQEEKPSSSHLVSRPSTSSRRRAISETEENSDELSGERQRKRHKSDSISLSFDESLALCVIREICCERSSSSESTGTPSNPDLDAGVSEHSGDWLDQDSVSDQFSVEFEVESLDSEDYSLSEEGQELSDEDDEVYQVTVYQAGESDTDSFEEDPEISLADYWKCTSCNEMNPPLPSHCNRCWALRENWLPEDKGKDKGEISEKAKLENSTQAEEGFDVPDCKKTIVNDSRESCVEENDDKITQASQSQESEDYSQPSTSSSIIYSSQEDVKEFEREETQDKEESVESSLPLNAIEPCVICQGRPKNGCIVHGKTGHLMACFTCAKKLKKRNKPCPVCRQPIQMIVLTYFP
Beta apoptosis = blocks beta cell apoptosis | INS-1E cytokine-induced death, ATP luminescence, 48 h; percent of positive-control rescue, neutral wells zero | protection from apoptosis, % (no concentration beside the values) | 300,000 compounds, 0.8% hits | AID 435005;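 active = Every replicate reaches about 75%, or at least half do and their mean reaches it too, limit read from the data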;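 also: 0% = cytokine-treated negative control wells and 100% = positive control rescue; higher means more ATP so stronger rescue from cytokine killing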
Jurkat NFkB inh = lowers PMA/ionomycin-induced NF-kB signal in Jurkat cells; PMA/ionomycin-induced NF-kB luciferase reporter, luminescence; inhibition, % at 4 µM; 330,000 compounds, 0.53% hits; AID 435003; in the data active = inhibition above about 50%
Gli-Sufu block = antagonists of Gli-Sufu signaling. Sufu-KO-LIGHT fibroblasts, Gli luciferase reporter luminescence. inhibition, % at 5 µM. 340,000 compounds, 0.74% hits. AID 588413;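 active = inhibition above about 55%, limit read from the data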;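 also: 0% = DMSO-treated cells and 100% = wells with medium but no cells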
697 NFkB inh = lowers PMA/ionomycin-induced NF-kB signal in 697 B cells; 697 B-cell NF-kB luciferase reporter, 16 h; inhibition, % at 4 µM; 330,000 compounds, 0.33% hits; in the data active = inhibition above about 35%
Gli-Sufu confirm = Gli-SUFU antagonism confirmation, single concentration | shares compounds with Gli-Sufu block | AID 602428 | 2,500 compounds, 40% hits | inhibition, % at 5 µM | Sufu-KO-LIGHT cells, Gli luciferase reporter, luminescence;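 active = mean inhibition at 5 µM reaching about 45%, limit read from the data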;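 also: plate controls were DMSO-treated cells for no effect and wells lacking cells for full effect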
SufuKO cytotox = cytotoxicity counter-screen for Gli-SUFU antagonists. shares compounds with Gli-Sufu block. Sufu-KO-LIGHT cells cytotoxicity, ATP luminescence. cytotoxicity, % at 5 µM. 2,500 compounds, 32% hits. AID 651994;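 active = mean cytotoxicity at 5 µM above about 25%, limit read from the data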;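 also: cells exposed to compound overnight for roughly 16 to 18 hours; plate controls were DMSO wells with cells for no effect and medium without cells for full effect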
Wnt3a counter = inhibits Wnt3a reporter, counter-screen for Gli-SUFU antagonists; shares compounds with Gli-Sufu block; inhibition, % at 6.25 µM; 2,500 compounds, 20% hits; Wnt-LIGHT cells, Wnt3a-driven luciferase reporter, luminescence;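 active = mean inhibition above about 25%, limit read from the data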
Active calls of the source: *; . = no result shown.

SMILES	Mdm2-MdmX inh	Beta apoptosis	Jurkat NFkB inh	Gli-Sufu block	697 NFkB inh	Gli-Sufu confirm	SufuKO cytotox	Wnt3a counter
Cn1c(Cc2csc(N)n2)nnc1SCC(=O)NCc1ccccc1	11.6	-3.6	-11.7	95.2*	-3.3	3.6	2.5	-17.4
COc1ccc(-c2noc(N3CCC(C(=O)NCCCN4CCCC(C)C4)CC3)n2)cc1 (centres undefined)	31.0	-5.4	-8.2	4.7	4.5	.	.	.
COc1cccc(C(=O)NCCN2CCN(c3ccc(Cl)cc3)CC2)c1	-21.0	-2.8	-4.2	50.5	3.6	23.1	4.3	-37.9
CC1(CCc2ccccc2)NC(=O)N(CC(=O)N2CCCCCC2)C1=O (centres undefined)	14.4	1.1	5.3	6.5	15.1	.	.	.
CC(=O)NCCNC(=O)C1CCCCN1S(=O)(=O)c1ccccc1 (centres undefined)	11.5	-2.1	-4.4	3.5	6.0	.	.	.
Cc1ncc(CO)c(/C=N/NC(=O)c2cc(Br)ccc2O)c1O	14.2	-6.3	-1.9	96.2*	8.7	9.2	21.5	3.1
CCN1CCN(c2oc(-c3ccccc3C)nc2S(=O)(=O)c2ccccc2)CC1	9.0	.	-27.4	52.4	-40.0	22.3	2.4	-23.7
COc1ccc(-c2nc(N)ncc2-c2csc(C)n2)c(O)c1	7.1	-8.1	-3.2	99.0*	-7.0	23.4	3.1	21.2
CCCCOC(=O)/C=C/c1ccc(OC(=O)OC)c(OC(=O)OC)c1	23.8	-4.4	3.1	61.9*	16.5	45.6*	11.4	36.8*
CN1CCN(C(=O)c2ccc(N3CCCC3=O)cc2)CC1	-6.7	-7.0	-2.0	60.1*	-1.2	19.9	-3.1	-9.4
COC(CNC(=O)C(=O)Nc1cc2c3c(c1)CCN3C(=O)CC2)OC	4.1	0.9	-18.8	97.9*	-44.2	24.8	-0.5	15.7
Cc1ccc(-n2c(C)cc(C(=O)NS(=O)(=O)c3ccc(C)cc3)c2C)cc1	15.4	-2.5	0.3	27.2	4.9	.	.	.
O=C(C1CCCO1)N1CCN(C(=S)Nc2cc(F)cc(F)c2)CC1 (centres undefined)	14.4	-4.1	-13.2	2.1	-34.4	.	.	.
COc1cc2nc(N(CCN(C)C)C(=O)c3ccc4ccccc4c3)sc2cc1OC	-0.3	-5.6	3.0	44.6	-5.6	.	.	.
Cc1ccc(NS(=O)(=O)c2ccc(C(=O)N3CC(C)CC(C)C3)cc2)cc1 (centres undefined)	14.4	10.9	-11.9	9.3	-26.9	.	.	.
CC(OC(=O)c1cccc(-n2cnnn2)c1)C(=O)Nc1ccc(F)cc1 (centres undefined)	18.1	-7.2	7.4	50.0	-22.7	24.6	10.2	5.6
COc1ccccc1NS(=O)(=O)c1ccc(O)c(C(=O)OCC(=O)Nc2ccccc2F)c1	-7.4	-6.2	-3.5	-2.4	7.5	.	.	.
O=c1[nH]c2ccc(S(=O)(=O)Nc3ccc(Br)cc3)cc2[nH]1	21.9	5.7	-14.4	0.1	-7.0	.	.	.
COc1ccc(/C=C/C(=O)Oc2ccc(C=O)cc2OC)cc1	40.7	.	9.0	-7.5	5.4	.	.	.
CC(=O)OCC1=C(C(=O)O)N2C(=O)C(NC(=O)c3ccc(COc4ccc(Cl)cc4)o3)C2SC1 (centres undefined)	11.4	-4.4	6.8	51.0	5.2	10.4	8.0	-14.4
Cc1ccc2[nH]c(=O)c(CN(Cc3cccs3)Cc3nnnn3CC3CCCO3)cc2c1 (centres undefined)	-21.3	-10.7	8.5	54.2	-1.7	21.1	13.7	-16.9
O=S(=O)(NCc1cn2ccccc2n1)c1cccs1	-1.6	-7.1	-20.1	-9.9	-9.3	.	.	.
O=C(Nc1ccc(C(=O)N2CCCC2)cc1)c1ccccc1F	-26.0	9.4	-19.1	-34.3	-13.2	.	.	.
Cc1onc(-c2c(F)cccc2Cl)c1C(=O)Nc1ccc(Cl)c(S(=O)(=O)N(C)C)c1	9.6	7.3	-5.6	58.3*	-3.5	15.5	12.7	-20.6
O=C1NC2(CCCCC2)C(=O)N1c1cccc(Cl)c1	-7.1	-2.7	-3.6	14.5	1.2	.	.	.
SMILES	Mdm2-MdmX inh	Beta apoptosis	Jurkat NFkB inh	Gli-Sufu block	697 NFkB inh	Gli-Sufu confirm	SufuKO cytotox	Wnt3a counter
COc1cc(C)c(CN2CCC(n3nccc3NC(=O)C3CCOC3)CC2)cc1C (centres undefined)	16.7	-3.2	-25.2	59.4*	-4.0	14.0	7.3	-13.3
COc1cc(CCC(=O)Nc2ccc(C)c(S(=O)(=O)N3CCCCCC3)c2)cc(OC)c1OC	34.7	13.7	16.3	51.1	-18.4	30.2	4.2	-8.2
CCN(Cc1ccccc1)C(=O)COC(=O)c1cc(S(=O)(=O)Nc2ccccc2OC)ccc1O	-15.2	3.7	-6.0	57.7*	3.4	7.0	-3.0	-50.4
O=C(Nc1ccccc1)N1CCC(C(=O)N2CCCC(C(F)(F)F)C2)CC1 (centres undefined)	10.4	0.1	-3.8	92.2*	10.5	22.6	14.1	-46.6
COc1ccc2c(c1)[nH]c1c(=O)n(/N=C/c3ccc(OC)c(COc4ccccn4)c3)cnc12	-30.7	-17.6	-11.1	4.8	-14.3	.	.	.
Cc1cccc(NS(=O)(=O)c2ccc(C)c(NS(=O)(=O)c3cccs3)c2)c1	-0.6	.	5.8	96.4*	18.4	13.5	11.9	-11.0
COC(=O)[C@]1(CC(C)C)N[C@H](c2ccc(SC3CCCCC3)c(OC)c2)[C@@H]2C(=O)N(C)C(=O)[C@@H]21	11.1	-3.7	22.2	-1.3	12.9	.	.	.
COc1ccc(-c2nn(-c3ccccc3)cc2C=O)cc1[N+](=O)[O-]	1.1	6.0	-14.2	55.3*	22.3	14.2	32.9*	8.6
CN(C(=O)COC(=O)c1c2c(nc3ccccc13)/C(=C/c1cccc([N+](=O)[O-])c1)CCC2)C1CCS(=O)(=O)C1 (centres undefined)	22.3	20.1	-35.0	18.0	-33.0	.	.	.
O=S(=O)(NCCc1ccccc1)c1ccc(F)cc1	10.8	-5.9	3.7	52.0	-1.0	36.0	24.9	-13.4
Cc1c(C(=O)N2CCCCCC2)c(S(=O)(=O)Nc2ccccc2F)c(C)n1C	-16.5	-3.5	-11.5	51.2	-33.3	24.2	20.2	8.2
CC1CCCC=CC2CC(OC(=O)CN(C)C)CC2C(O)C=CC(=O)O1 (centres undefined)	.	.	.	60.3*	.	86.2*	38.0*	88.4*
CCOC(=O)C1(CCOc2ccccc2)CCN(Cc2cccc(OC)c2OC)CC1	33.3	.	5.8	55.7*	-5.7	24.5	9.3	-26.8
COc1ccc2nc(-c3ccccc3)[nH]c2c1	-206.9	12.1	-109.0	-76.9	-126.1	.	.	.
Cc1cc(OCC(=O)Nc2ccc(S(=O)(=O)N3CCN(C)CC3)cc2)ccc1Br	-4.3	-5.2	-9.3	3.5	-13.5	.	.	.
COc1cc(/C=N/NC(=O)c2ccncc2)ccc1OC(C)=O	18.3	-0.8	4.5	58.4*	4.2	16.9	2.6	7.2
O=S(=O)(c1ccccc1)N1CCN(C(c2ccccc2)c2ccc(OC(F)(F)F)cc2)CC1 (centres undefined)	-14.7	-2.1	3.1	6.1	-1.5	.	.	.

From PubChem BioAssay
